In the supplement of paper PMC9262897, “Low-cost anti-mycobacterial drug discovery using engineered E. coli” (Nature Communications, 2022):
Where a name gives a salt, the structure may show the parent alone. ± gives the standard deviation of the averaged measurements.

Tests used:
Test in all cases: growth (OD600 after 10 h); higher = more growth (less inhibition)
[1] = test system: E. coli TESEC Alr+ wild-type control; settings: compound 0.1 mM; raw OD600 reference: median of DMSO wells 0.241, cell-free background 0.041
Experimental: (§1)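 TESEC Mtb Alr E. coli, or the Alr+ wild-type control, in 384-well plates with Prestwick library compounds at 0.1 mM and 1% DMSO, across arabinose induction levels of 1E3 to 1E7 nM. Growth is read as OD600 after 10 h at 37 °C in triplicate biological replicates.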

E. coli TESEC Mtb Alr [2] = settings: compound 0.1 mM
Experimental: as §1

E. coli TESEC Mtb Asd = settings: compound 0.1 mM
Experimental: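 TESEC E. coli strains in which the native enzyme is deleted and replaced by arabinose-inducible Mtb Asd, DapB, CysH or TrpD, each grown in its selective medium. Strains were screened against the Prestwick library at 0.1 mM and 1% DMSO in 384-well format at low and high arabinose induction. Growth is read as OD600 after 10 h in triplicate.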

[3] = test system: E. coli TESEC Alr+ wild-type control; settings: compound 0.1 mM; raw OD600 reference: median of DMSO wells 0.49, cell-free background 0.052
Experimental: (§2)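 TESEC Mtb Alr E. coli (ΔaraC ΔtolC ΔentC Δalr ΔdadX, arabinose-inducible Mtb Alr) or the Alr+ wild-type control strain, grown in defined M9-fructose medium without D-alanine in 96-well plates with Prestwick library compounds at 0.1 mM and 1% DMSO. Low Alr induction is 0.1 µM arabinose and high induction is 10 mM arabinose.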

E. coli TESEC Mtb Alr [4] = settings: compound 0.1 mM; remark: listed apart in the source
Experimental: as §2

[5] = arabinose 1000 nM, raw OD600 reference: median of DMSO wells 0.294, cell-free background 0.041
[6] = arabinose 10000 nM, raw OD600 reference: median of DMSO wells 0.264, cell-free background 0.041
[7] = arabinose 100000 nM, raw OD600 reference: median of DMSO wells 0.201, cell-free background 0.041
[8] = arabinose 1000000 nM, raw OD600 reference: median of DMSO wells 0.193, cell-free background 0.041
[9] = arabinose 10000000 nM, raw OD600 reference: median of DMSO wells 0.146, cell-free background 0.041
[10] = arabinose induction (level): High, raw OD600 reference: median of DMSO wells 0.331, cell-free background 0.041
[11] = arabinose induction (level): Low, raw OD600 reference: median of DMSO wells 0.417, cell-free background 0.041
[12] = arabinose 100 nM, raw OD600 reference: median of DMSO wells 0.413, cell-free background 0.052
[13] = arabinose 10000000 nM, raw OD600 reference: median of DMSO wells […], cell-free background 0.052

Structure (SMILES)	growth [1]	growth (E. coli TESEC Mtb Alr [2]; [5])	growth (E. coli TESEC Mtb Alr [2]; [6])	growth (E. coli TESEC Mtb Alr [2]; [7])	growth (E. coli TESEC Mtb Alr [2]; [8])	growth (E. coli TESEC Mtb Alr [2]; [9])	growth (E. coli TESEC Mtb Asd; [10])	growth (E. coli TESEC Mtb Asd; [11])	growth [3]	growth (E. coli TESEC Mtb Alr [4]; [12])	growth (E. coli TESEC Mtb Alr [4]; [13])
CC(=O)Nc1ccc(O)cc1 [Acetaminophen]	0.251 ± 0.0034	0.315 ± 0.0071	0.277 ± 0.0034	0.202 ± 0.0068	0.188 ± 0.0053	0.162 ± 0.0048	0.473 ± 0.034	0.455 ± 0.0071	0.559 ± 0.083	0.407 ± 0.015	0.335 ± 0.011
CCCCCNC(=N)N/N=C/c1c[nH]c2ccc(OC)cc12 [Tegaserod maleate]	0.0464 ± 0.0039	0.047 ± 0.0021	0.0443 ± 0.00086	0.0455 ± 0.0016	0.0451 ± 0.0011	0.0474 ± 0.0038	0.0504 ± 0.0014	0.0483 ± 0.0011	0.0476 ± 0.00066	0.0508 ± 0.00065	0.0554 ± 0.00072
Cc1onc(-c2c(Cl)cccc2Cl)c1C(=O)N[C@@H]1C(=O)N2[C@@H]1SC(C)(C)[C@@H]2C(=O)O [Dicloxacillin sodium salt hydrate]	0.222 ± 0.0048	0.226 ± 0.11	0.261 ± 0.0043	0.196 ± 0.02	0.185 ± 0.007	0.149 ± 0.0044	0.251 ± 0.056	0.311 ± 0.09	0.516 ± 0.11	0.403 ± 0.0099	0.351 ± 0.017
CN(C)CCOC(=O)C(c1ccccc1)C1(O)CCCC1 (centres undefined) [Cyclopentolate hydrochloride]	0.219 ± 0.0068	0.29 ± 0.0093	0.27 ± 0.01	0.183 ± 0.014	0.19 ± 0.018	0.133 ± 0.0078	0.198 ± 0.013	0.334 ± 0.1	0.54 ± 0.099	0.4313 ± 0.0024	0.316 ± 0.018
CCOC(=O)[C@@](C)(N)Cc1ccc(O)c(O)c1 [Methyldopate hydrochloride]	0.106 ± 0.0036	0.159 ± 0.008	0.185 ± 0.011	0.116 ± 0.0072	0.0901 ± 0.0019	0.116 ± 0.0018	0.163 ± 0.024	0.276 ± 0.13	0.469 ± 0.013	0.405 ± 0.021	0.339 ± 0.022
COC(=O)C1=C(C)NC(C)=C(C(=O)OC)C1c1ccccc1[N+](=O)[O-] [Nifedipine]	0.0488 ± 0.00049	0.144 ± 0.0021	0.2006 ± 0.0018	0.136 ± 0.0053	0.0952 ± 0.0041	0.149 ± 0.0044	0.0844 ± 0.0011	0.0795 ± 0.0099	0.447 ± 0.017	0.39 ± 0.0088	0.21 ± 0.039
CCCCC1(COC(=O)CCC(=O)O)C(=O)N(c2ccccc2)N(c2ccccc2)C1=O [Suxibuzone]	0.203 ± 0.0032	0.291 ± 0.013	0.244 ± 0.0044	0.192 ± 0.019	0.188 ± 0.0095	0.1314 ± 0.001	0.305 ± 0.052	0.427 ± 0.026	0.521 ± 0.1	0.401 ± 0.0076	0.341 ± 0.0062
Cc1onc(-c2ccccc2)c1-c1ccc(S(N)(=O)=O)cc1 [Valdecoxib]	0.124 ± 0.0019	0.173 ± 0.0027	0.216 ± 0.029	0.148 ± 0.0053	0.0949 ± 0.0023	0.122 ± 0.0014	0.196 ± 0.038	0.245 ± 0.045	0.388 ± 0.027	0.4007 ± 0.0035	0.198 ± 0.016
CCCNCC(O)COc1ccccc1C(=O)CCc1ccccc1 (centres undefined) [Propafenone hydrochloride]	0.201 ± 0.0092	0.241 ± 0.019	0.281 ± 0.012	0.176 ± 0.015	0.124 ± 0.0027	0.155 ± 0.006	0.144 ± 0.007	0.345 ± 0.02	0.452 ± 0.022	0.412 ± 0.009	0.285 ± 0.0058
